In PubChem BioAssay AID1159580 (chemical genetic matrix, 2015):
In all, about 5,500 compounds went through this assay and about 2,000 (36%) were called active. Not shown: some 18% with an inconclusive outcome. Cut-off read from the data, not from the text of the source: active = normalized growth mostly below about 0.91 (no sharp cut-off); inconclusive = no clear call, values can overlap the other calls; inactive = mostly above about 0.92. Some of the results follow.

Test: chemical genetic growth profiling, strain panel (AID 1159580);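 note: tested at 20 µM; growth read once vehicle control cultures reached saturation at 30 °C; 1 = growth at the plate median or of vehicle wells; lower values mean less growth of the strain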
Details: S. cerevisiae deletion strains, growth OD

Measured: normalized growth

CCC(C(=O)Nc1ccc(C(F)(F)F)cc1)c1ccccc1 (stereo not drawn)
inactive: locus YAL013W, strain DEP1, hits give low values 0.989 | locus YBR229C, strain ROT2, hits give low values 0.984 | locus YCL061C, strain MRC1, hits give low values 0.958 | locus YDL101C, strain DUN1, hits give low values 0.956 | locus YDL134C, strain PPH21, hits give low values 0.977 | locus YDR150W, strain NUM1, hits give low values 0.952 | locus YEL061C, strain CIN8, hits give low values 1.03 | locus YGR078C, strain PAC10, hits give low values 0.958 | locus YHR030C, strain SLT2, hits give low values 0.986 | locus YHR087W, strain rtc3, hits give low values 0.998 | locus YJR043C, strain POL32, hits give low values 0.972 | locus YJR075W, strain HOC1, hits give low values 0.96 | locus YKL190W, strain CNB1, hits give low values 0.982 | locus YLR039C, strain RIC1, hits give low values 0.923 | locus YLR058C, strain SHM2 (second series), hits give low values 0.982 | locus YLR085C, strain ARP6, hits give low values 0.925 | locus YLR262C, strain YPT6, hits give low values 0.987 | locus YML094W, strain GIM5, hits give low values 0.981 | locus YMR219W, strain ESC1, hits give low values 0.994 | locus YMR263W, strain SAP30, hits give low values 0.99 | locus YNL128W, strain TEP1, hits give low values 0.982 | locus YNL153C, strain GIM3, hits give low values 0.968 | locus YNL298W, strain CLA4 (second series), hits give low values 0.945 | locus YNL322C, strain KRE1, hits give low values 0.99 | locus YNR030W, strain Alg12, hits give low values 0.976 | locus YPL055C, strain LGE1, hits give low values 1.01 | locus YPL241C, strain CIN2, hits give low values 0.932 | locus YPR135W, strain CTF4, hits give low values 0.906
